# What was measured:
# Test in all cases: DAPPL (digital affinity profiling via proximity ligation, sequencing); 10 mM Tris-HCl pH 7.5, 50 mM NaCl, 1 mM DTT, 4% glycerol, room temperature, 30 min; GST-TFs on glutathione beads, 16-mer random dsDNA library, 0.1% formaldehyde crosslink after washing; high values mean tight binding
# FEV = target: T1, FEV (Homo sapiens, UniProt Q99581 1-238); conditions: protein: recombinant; tags: N-terminal GST; dsDNA, one strand shown
# T1 sequence: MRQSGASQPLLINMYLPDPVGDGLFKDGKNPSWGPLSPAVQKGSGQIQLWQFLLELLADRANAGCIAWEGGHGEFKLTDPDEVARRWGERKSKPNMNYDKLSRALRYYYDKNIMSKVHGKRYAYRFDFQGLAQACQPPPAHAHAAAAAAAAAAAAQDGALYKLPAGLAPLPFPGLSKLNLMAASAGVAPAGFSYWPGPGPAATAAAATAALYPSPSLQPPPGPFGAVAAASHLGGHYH
# Procedure, shortened: (§1)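 Human transcription factors were made in yeast as GST fusions, captured on glutathione beads and barcoded with DNA. With a tag-only sample included, the pool was incubated with 200 nmole of a random double-stranded 16-mer DNA library in Tris/NaCl/DTT/glycerol buffer at room temperature for 30 min, then crosslinked with 0.1% formaldehyde after washing, ligated by proximity, amplified and sequenced. For binding signal, each hexamer's read frequency for a factor is divided by its frequency for the tag-only sample.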
# ETV5 = ETV5 (Homo sapiens, UniProt P41161 1-510); conditions: protein: recombinant; tags: N-terminal GST; dsDNA, one strand shown
# ETV5, sequence (P41161 whole entry): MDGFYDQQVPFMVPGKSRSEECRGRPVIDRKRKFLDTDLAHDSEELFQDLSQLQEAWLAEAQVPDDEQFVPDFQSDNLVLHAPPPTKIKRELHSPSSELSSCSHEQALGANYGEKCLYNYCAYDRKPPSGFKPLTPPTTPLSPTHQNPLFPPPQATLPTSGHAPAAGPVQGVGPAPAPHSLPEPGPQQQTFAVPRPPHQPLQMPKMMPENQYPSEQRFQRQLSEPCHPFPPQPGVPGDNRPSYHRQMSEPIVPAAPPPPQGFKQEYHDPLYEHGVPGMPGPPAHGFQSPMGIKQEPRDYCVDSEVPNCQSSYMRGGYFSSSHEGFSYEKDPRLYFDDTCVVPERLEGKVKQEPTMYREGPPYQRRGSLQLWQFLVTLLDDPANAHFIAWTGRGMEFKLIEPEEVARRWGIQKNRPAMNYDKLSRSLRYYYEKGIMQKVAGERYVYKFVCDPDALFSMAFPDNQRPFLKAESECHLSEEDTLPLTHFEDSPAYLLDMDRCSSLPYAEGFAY
# Procedure, shortened: as §1
# HSF1 = HSF1 (Homo sapiens, UniProt Q00613 1-529); conditions: protein: recombinant; tags: N-terminal GST; chain copies: 3; dsDNA, one strand shown
# HSF1, sequence (Q00613 whole entry): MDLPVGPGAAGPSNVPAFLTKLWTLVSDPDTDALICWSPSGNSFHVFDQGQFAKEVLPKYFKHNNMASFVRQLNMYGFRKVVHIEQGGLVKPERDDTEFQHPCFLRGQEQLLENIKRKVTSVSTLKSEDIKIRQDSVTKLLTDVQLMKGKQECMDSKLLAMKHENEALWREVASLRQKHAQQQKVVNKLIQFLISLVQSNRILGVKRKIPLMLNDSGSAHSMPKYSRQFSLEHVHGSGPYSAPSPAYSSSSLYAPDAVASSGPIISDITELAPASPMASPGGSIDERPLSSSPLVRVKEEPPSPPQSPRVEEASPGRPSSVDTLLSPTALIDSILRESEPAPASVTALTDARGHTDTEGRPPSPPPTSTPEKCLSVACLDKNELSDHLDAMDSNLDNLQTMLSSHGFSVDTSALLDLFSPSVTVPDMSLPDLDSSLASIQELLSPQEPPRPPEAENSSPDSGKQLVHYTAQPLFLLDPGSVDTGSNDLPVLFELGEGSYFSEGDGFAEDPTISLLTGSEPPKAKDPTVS
# Procedure, shortened: as §1
# SPIC = target: T2, SPIC (Homo sapiens, UniProt Q8N5J4 1-248); conditions: protein: recombinant; tags: N-terminal GST; dsDNA, one strand shown
# T2 sequence: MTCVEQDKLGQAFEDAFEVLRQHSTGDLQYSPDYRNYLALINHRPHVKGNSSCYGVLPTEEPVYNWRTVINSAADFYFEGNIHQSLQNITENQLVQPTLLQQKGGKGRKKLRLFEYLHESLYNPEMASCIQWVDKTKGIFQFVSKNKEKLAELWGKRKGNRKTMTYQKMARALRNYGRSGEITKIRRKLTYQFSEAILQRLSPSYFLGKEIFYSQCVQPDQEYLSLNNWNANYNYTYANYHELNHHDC
# Procedure, shortened: as §1
# ELF4 = ELF4 (Homo sapiens, UniProt Q99607 1-663); conditions: protein: recombinant; tags: N-terminal GST; dsDNA, one strand shown
# ELF4, sequence (Q99607 whole entry): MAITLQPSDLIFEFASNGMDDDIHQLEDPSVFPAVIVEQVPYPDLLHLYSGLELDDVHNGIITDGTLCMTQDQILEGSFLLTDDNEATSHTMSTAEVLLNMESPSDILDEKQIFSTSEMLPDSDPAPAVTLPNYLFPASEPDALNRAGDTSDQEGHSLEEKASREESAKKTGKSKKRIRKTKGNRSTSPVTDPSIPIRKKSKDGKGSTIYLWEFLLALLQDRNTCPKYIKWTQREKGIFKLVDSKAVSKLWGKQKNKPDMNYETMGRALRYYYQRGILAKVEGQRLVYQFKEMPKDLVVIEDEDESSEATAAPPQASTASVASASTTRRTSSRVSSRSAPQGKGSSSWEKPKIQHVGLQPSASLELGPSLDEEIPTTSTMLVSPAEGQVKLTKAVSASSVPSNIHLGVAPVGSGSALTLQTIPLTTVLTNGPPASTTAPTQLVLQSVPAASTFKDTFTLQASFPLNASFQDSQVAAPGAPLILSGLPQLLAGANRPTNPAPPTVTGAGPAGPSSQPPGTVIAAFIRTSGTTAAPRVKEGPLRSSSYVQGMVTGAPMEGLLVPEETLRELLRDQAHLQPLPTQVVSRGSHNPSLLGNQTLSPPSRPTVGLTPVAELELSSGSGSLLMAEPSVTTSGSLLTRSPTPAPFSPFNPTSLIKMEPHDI
# Procedure, shortened: as §1
# ELK4 = target: T3, ELK4 (Homo sapiens, UniProt P28324-2 1-405); conditions: protein: recombinant; tags: N-terminal GST; dsDNA, one strand shown
# T3 sequence: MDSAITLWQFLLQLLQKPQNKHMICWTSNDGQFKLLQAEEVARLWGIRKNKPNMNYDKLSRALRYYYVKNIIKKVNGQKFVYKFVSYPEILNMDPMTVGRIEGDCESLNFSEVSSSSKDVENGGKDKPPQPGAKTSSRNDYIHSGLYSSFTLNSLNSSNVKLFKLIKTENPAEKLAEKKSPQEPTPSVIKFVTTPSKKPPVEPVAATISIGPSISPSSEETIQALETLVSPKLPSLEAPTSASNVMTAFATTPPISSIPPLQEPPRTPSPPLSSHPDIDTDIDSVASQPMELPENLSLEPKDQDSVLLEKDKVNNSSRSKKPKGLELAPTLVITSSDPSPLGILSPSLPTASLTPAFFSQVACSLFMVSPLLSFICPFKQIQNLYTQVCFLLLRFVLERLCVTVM
# Procedure, shortened: as §1
# ETV2 = target: T4, ETV2 (Homo sapiens, UniProt O00321 1-342); conditions: protein: recombinant; tags: N-terminal GST; dsDNA, one strand shown
# T4 sequence: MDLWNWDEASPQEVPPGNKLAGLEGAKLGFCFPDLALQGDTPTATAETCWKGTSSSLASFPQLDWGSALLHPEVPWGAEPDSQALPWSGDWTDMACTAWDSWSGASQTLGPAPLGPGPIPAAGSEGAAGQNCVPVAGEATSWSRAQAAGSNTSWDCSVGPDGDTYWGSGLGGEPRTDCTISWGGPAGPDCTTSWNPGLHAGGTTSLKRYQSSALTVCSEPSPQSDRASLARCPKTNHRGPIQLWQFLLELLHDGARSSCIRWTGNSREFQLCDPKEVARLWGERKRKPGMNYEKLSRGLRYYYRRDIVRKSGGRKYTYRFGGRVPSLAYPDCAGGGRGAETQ
# Procedure, shortened: as §1
# ELF3 = target: T5, ELF3 (Homo sapiens, UniProt P78545 1-371); conditions: protein: recombinant; tags: N-terminal GST; dsDNA, one strand shown
# T5 sequence: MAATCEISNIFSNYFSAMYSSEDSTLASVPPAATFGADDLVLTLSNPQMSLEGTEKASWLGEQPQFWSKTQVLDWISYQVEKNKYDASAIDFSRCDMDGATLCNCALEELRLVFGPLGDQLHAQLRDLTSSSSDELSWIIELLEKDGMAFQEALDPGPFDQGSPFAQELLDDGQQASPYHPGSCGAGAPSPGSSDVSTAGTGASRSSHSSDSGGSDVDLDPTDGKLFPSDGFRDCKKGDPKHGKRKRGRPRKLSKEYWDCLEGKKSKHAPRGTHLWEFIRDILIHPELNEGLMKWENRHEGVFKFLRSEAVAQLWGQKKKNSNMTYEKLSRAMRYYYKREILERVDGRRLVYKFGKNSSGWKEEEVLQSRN
# Procedure, shortened: as §1
# CRX = CRX (Homo sapiens, UniProt O43186 1-299); conditions: protein: recombinant; tags: N-terminal GST; dsDNA, one strand shown
# CRX, sequence (O43186 whole entry): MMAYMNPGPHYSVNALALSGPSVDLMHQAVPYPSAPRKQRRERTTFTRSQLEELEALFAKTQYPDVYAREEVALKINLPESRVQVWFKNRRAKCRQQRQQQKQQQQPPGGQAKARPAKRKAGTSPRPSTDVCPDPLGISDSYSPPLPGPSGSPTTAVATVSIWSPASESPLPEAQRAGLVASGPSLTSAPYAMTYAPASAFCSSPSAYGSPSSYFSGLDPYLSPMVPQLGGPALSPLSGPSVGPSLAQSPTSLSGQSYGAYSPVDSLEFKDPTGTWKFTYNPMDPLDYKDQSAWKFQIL
# Procedure, shortened: as §1
# ETV1 = ETV1 (Homo sapiens, UniProt P50549 1-477); conditions: protein: recombinant; tags: N-terminal GST; dsDNA, one strand shown
# ETV1, sequence (P50549 whole entry): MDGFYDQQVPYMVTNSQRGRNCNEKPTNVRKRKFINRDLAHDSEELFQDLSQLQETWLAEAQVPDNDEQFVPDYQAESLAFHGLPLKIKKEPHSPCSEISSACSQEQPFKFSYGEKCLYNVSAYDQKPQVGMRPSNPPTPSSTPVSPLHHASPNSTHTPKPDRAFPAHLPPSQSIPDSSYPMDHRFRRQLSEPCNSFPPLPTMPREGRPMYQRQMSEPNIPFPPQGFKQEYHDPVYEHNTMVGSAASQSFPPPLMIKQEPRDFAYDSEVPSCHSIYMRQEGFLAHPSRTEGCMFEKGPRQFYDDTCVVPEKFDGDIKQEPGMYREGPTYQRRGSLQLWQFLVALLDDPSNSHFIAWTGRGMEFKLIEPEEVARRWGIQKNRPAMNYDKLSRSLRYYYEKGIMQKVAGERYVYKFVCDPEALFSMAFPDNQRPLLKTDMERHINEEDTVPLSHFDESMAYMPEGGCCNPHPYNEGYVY
# Procedure, shortened: as §1
# ERF = target: T6, ERF (Homo sapiens, UniProt P50548 1-548); conditions: protein: recombinant; tags: N-terminal GST; dsDNA, one strand shown
# T6 sequence: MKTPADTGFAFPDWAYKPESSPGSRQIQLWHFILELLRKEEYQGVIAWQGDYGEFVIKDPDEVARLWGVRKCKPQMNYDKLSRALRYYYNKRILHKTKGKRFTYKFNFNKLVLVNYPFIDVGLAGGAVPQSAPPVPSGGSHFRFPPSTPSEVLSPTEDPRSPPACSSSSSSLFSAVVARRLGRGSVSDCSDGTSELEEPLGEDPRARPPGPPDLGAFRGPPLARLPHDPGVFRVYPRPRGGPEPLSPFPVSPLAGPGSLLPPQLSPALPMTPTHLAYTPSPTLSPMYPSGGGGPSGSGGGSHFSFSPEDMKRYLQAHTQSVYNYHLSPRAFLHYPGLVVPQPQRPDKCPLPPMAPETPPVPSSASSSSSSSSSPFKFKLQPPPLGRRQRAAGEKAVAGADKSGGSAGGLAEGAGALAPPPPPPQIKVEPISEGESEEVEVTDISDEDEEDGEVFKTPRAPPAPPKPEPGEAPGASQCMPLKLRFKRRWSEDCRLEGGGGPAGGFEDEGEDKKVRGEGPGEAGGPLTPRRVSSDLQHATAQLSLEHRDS
# Procedure, shortened: as §1
# ETV3L = target: T7, ETV3L (Homo sapiens, UniProt Q6ZN32 1-361); conditions: protein: recombinant; tags: N-terminal GST; dsDNA, one strand shown
# T7 sequence: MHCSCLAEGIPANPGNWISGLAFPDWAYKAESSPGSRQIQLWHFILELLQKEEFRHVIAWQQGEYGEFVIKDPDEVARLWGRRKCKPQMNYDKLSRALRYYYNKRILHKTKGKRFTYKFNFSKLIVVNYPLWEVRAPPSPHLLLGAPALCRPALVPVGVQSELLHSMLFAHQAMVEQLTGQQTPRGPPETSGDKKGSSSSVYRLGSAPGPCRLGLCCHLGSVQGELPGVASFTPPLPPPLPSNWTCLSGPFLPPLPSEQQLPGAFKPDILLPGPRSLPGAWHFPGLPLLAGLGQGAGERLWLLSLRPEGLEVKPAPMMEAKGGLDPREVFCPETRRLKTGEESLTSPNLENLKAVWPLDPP
# Procedure, shortened: as §1
# ETS2 = target: T8, ETS2 (Homo sapiens, UniProt P15036 1-469); conditions: protein: recombinant; tags: N-terminal GST; dsDNA, one strand shown
# T8 sequence: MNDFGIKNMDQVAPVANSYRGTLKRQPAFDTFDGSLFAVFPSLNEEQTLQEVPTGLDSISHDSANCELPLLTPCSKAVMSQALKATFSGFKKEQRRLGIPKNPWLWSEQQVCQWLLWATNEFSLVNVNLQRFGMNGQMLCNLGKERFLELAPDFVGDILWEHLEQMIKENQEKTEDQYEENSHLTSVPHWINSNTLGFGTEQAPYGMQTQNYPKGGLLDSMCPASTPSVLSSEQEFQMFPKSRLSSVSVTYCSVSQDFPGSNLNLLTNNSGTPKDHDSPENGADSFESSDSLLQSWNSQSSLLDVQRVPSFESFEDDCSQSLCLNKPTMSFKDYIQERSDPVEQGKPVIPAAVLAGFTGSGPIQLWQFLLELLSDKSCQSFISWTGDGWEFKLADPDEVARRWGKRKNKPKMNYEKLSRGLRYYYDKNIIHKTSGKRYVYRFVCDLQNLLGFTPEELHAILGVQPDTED
# Procedure, shortened: as §1
# SPDEF = target: T9, SPDEF (Homo sapiens, UniProt O95238 1-335); conditions: protein: recombinant; tags: N-terminal GST; dsDNA, one strand shown
# T9 sequence: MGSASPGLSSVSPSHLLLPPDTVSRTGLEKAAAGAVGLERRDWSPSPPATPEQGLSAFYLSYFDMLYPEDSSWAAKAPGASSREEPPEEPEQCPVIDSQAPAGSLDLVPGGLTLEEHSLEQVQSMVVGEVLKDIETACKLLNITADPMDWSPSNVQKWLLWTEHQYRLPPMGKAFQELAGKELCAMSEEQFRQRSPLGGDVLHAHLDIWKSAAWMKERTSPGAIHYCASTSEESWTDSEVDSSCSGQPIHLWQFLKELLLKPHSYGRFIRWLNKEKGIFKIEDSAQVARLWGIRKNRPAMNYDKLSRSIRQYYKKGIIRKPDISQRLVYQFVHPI
# Procedure, shortened: as §1
# ETV7 = target: T10, ETV7 (Homo sapiens, UniProt Q9Y603 1-341); conditions: protein: recombinant; tags: N-terminal GST; dsDNA, one strand shown
# T10 sequence: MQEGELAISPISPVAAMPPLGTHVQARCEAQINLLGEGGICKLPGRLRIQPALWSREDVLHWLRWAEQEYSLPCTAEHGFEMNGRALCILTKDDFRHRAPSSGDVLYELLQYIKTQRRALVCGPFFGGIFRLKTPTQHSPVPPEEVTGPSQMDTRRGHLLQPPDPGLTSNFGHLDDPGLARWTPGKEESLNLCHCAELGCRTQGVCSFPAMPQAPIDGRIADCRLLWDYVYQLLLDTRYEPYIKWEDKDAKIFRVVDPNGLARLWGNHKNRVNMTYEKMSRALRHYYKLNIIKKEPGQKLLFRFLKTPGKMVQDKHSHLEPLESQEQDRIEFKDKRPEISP
# Procedure, shortened: as §1
# ELF5 = target: T11, ELF5 (Homo sapiens, UniProt Q9UKW6-2 1-255); conditions: protein: recombinant; tags: N-terminal GST; dsDNA, one strand shown
# T11 sequence: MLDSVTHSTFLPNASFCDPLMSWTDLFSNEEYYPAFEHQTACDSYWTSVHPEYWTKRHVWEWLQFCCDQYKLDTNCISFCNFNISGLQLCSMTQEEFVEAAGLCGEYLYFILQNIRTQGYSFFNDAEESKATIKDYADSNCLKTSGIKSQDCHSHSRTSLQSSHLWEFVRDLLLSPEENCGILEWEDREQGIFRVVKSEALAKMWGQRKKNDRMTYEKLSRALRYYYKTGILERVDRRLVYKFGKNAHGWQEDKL
# Procedure, shortened: as §1
# ETV3 = target: T12, ETV3 (Homo sapiens, UniProt P41162-2 1-143); conditions: protein: recombinant; tags: N-terminal GST; dsDNA, one strand shown
# T12 sequence: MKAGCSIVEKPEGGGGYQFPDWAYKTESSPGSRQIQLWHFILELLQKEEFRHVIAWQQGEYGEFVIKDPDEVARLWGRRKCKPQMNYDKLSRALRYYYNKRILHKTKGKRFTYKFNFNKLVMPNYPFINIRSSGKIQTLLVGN
# Procedure, shortened: as §1
# ETV6 = ETV6 (Homo sapiens, UniProt P41212 1-452); conditions: protein: recombinant; tags: N-terminal GST; dsDNA, one strand shown
# ETV6, sequence (P41212 whole entry): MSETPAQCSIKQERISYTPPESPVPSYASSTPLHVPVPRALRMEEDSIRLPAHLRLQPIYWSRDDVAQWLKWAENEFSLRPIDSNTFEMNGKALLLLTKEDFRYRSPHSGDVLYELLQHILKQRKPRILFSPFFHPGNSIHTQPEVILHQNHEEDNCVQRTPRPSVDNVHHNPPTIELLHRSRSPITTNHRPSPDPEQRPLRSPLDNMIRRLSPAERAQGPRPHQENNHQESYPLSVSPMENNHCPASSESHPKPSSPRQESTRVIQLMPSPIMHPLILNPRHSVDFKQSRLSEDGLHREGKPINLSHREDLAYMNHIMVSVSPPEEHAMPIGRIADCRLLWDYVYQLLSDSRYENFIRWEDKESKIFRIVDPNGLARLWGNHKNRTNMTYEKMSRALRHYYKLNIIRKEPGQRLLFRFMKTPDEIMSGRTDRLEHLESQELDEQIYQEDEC
# Procedure, shortened: as §1
sequence,measurement,setting,value
TTGTAA,binding signal,FEV,"1.2 fold enrichment (6-mer frequency, TF over GST control)"
same,binding signal,ETV5,"1.35 fold enrichment (6-mer frequency, TF over GST control)"
same,binding signal,HSF1,"1.4 fold enrichment (6-mer frequency, TF over GST control)"
same,binding signal,SPIC,"1.31 fold enrichment (6-mer frequency, TF over GST control)"
same,binding signal,ELF4,"1.24 fold enrichment (6-mer frequency, TF over GST control)"
same,binding signal,ELK4,"1.36 fold enrichment (6-mer frequency, TF over GST control)"
same,binding signal,ETV2,"1.36 fold enrichment (6-mer frequency, TF over GST control)"
same,binding signal,ELF3,"1.44 fold enrichment (6-mer frequency, TF over GST control)"
same,binding signal,CRX,"1.62 fold enrichment (6-mer frequency, TF over GST control)"
same,binding signal,ETV1,"1.31 fold enrichment (6-mer frequency, TF over GST control)"
same,binding signal,ERF,"1.36 fold enrichment (6-mer frequency, TF over GST control)"
same,binding signal,ETV3L,"1.32 fold enrichment (6-mer frequency, TF over GST control)"
same,binding signal,ETS2,"1.23 fold enrichment (6-mer frequency, TF over GST control)"
same,binding signal,SPDEF,"1.26 fold enrichment (6-mer frequency, TF over GST control)"
same,binding signal,ETV7,"1.27 fold enrichment (6-mer frequency, TF over GST control)"
same,binding signal,ELF5,"1.26 fold enrichment (6-mer frequency, TF over GST control)"
same,binding signal,ETV3,"1.3 fold enrichment (6-mer frequency, TF over GST control)"
same,binding signal,ETV6,"1.28 fold enrichment (6-mer frequency, TF over GST control)"
